Results filed as inconclusive are left out. Active and inactive are the calls of the source. The call rests on the fitted dose curve; in most records, active means well fitted inhibition curve with a large enough effect; inconclusive means small, poorly fitted or top-dose-only effect; inactive means no such curve, though single readings can be large or run the other way.
Assay: BET inhibitor-based combinations targeting novel dependencies in MECOM-rearranged (r) AML: SET-2 cell line (AID 2202231); further: nearly all actives have a fitted effect of over 35% in size;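 on viability: plate controls were DMSO treated cells for no effect and wells without cells for full effect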
Conditions: SET-2 AML cells viability, CellTiter-Glo luminescence, 48 h; viability: active compounds read low, series mostly up to about 46 µM
Procedure, shortened: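 Each compound was tested at eleven concentrations on cells seeded at 500/well. After two days' incubation, ATP-based luminescence reported viability; responses relative to DMSO and blank wells yielded AUC and cell-line-centred Z-AUC.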
For CCOC(=O)c1ccc(C#Cc2ccc3c(c2)C(C)(C)CCS3)nc1, the viability was 106% (inactive). In the case of O=C1OC2(CCC(C(=O)Nc3ccn(-c4ccccc4F)n3)CC2)c2cnccc21 (stereo not given), the viability is reported as 90.4% (inactive). In the case of O=C(NCc1ccccc1)[C@H](Cc1ccccc1)NC(=O)[C@H]1O[C@@H]1C(=O)NCCc1ccc(O)cc1, the viability is reported as 105% (inactive). In the case of CCc1cc(/C(C)=N/OCc2ccc(C3CCCCC3)c(C(F)(F)F)c2)ccc1CN1CC(C(=O)O)C1, the Potency is reported as 16.6 µM (active). For O=C1S/C(=C\c2ccc(OCc3cccc(B(O)O)c3)cc2)C(=O)N1Cc1ccc(F)cc1, the viability was 87.6% (inactive). With COc1ccc(/C=C\c2cc(OC)c(OC)c(OC)c2)cc1O the Potency was 0.0148 µM (active). In the case of O=C(c1ccc(Nc2nc(C3CC3)cn3c(-c4cn[nH]c4)cnc23)c(F)c1)N1CCOCC1, the viability is reported as 57.2% (inactive). With COc1ccc2c(c1)CC[C@@H]1[C@@H]2CC[C@]2(C)[C@@H](NCCCCCCN3C(=O)C=CC3=O)CC[C@@H]12 the viability was 113% (inactive). In the case of COc1cc(=C2C=c3ccccc3=N2)[nH]/c1=C/c1[nH]c(C)cc1C, the Potency is reported as 4.17 µM (active). In the case of CN(C)Cc1cccc(N=C(c2ccccc2)c2c(O)[nH]c3cc(C(N)=O)ccc23)c1, the viability is reported as 78% (inactive). In the case of NC(CO)(CO)CCc1ccc(Sc2cccc(OCc3ccccc3)c2)cc1Cl, the Potency is reported as 18.6 µM (active). With CC[C@@]1(O)C(=O)OCc2c1cc1n(c2=O)Cc2c-1nc1cc(F)c(C)c3c1c2[C@@H](N)CC3 the Potency was 0.0037 µM (active). With CN[C@@H](C)C(=O)N[C@H](C(=O)N1CCC[C@H]1c1nc(C(=O)c2ccc(F)cc2)cs1)C1CCCCC1 the Potency was 16.6 µM (active). With CC#Cc1cncc(-c2ccc3c(c2)[C@@]2(N=C(C)C(N)=N2)C2(CCC(OC)CC2)C3)c1 (stereo not given in full) the viability was 107% (inactive). In the case of Cc1cc(/C=c2/sc3nc4ccccc4n3c2=O)c(C)n1-c1ccccc1, the viability is reported as 105% (inactive). For COc1cc(OC)cc(N2CCN(C(=O)Nc3nc4cc(F)ccc4nc3OC)CC2)c1, the Potency was 1.32 µM (active). With CN(C)C/C=C/C(=O)Nc1cc2c(Nc3ccc(F)c(Cl)c3)ncnc2cc1O[C@H]1CCOC1 the Potency was 4.68 µM (active). In the case of CN1C/C=C/CCOc2cccc(c2)-c2ccnc(n2)Nc2cccc(c2)C1, the Potency is reported as 0.118 µM (active). In the case of Fc1ccc(-c2csc3ncnc(NCc4ccc5c(c4)OCO5)c23)cc1, the Potency is reported as 5.9 µM (active). With CCN(C(=O)c1ccccc1OC)c1cc2c(cc1N1CCNC[C@H]1C)n(C)c(=O)n2C the viability was 119% (inactive). With C=C1[C@H](OC(=O)/C=C(\C)CC)C[C@@H](C(C)C)[C@@H]2[C@H]([C@@H](C)OC(C)=O)C(=O)C[C@@H]12 the Potency was 16.6 µM (active). For CCn1c(=O)c(-c2ccc(-c3cncc(C)n3)cc2Cl)cc2cnc(NCCC3CCN(C)CC3)nc21, the viability was 93.7% (inactive). With COC(=O)[C@H](CCCN=C(N)N)NS(=O)(=O)c1ccc(C)cc1 the viability was 112% (inactive). For O=C(Nc1ccccc1)Nc1ccc(-c2ccc(C(=O)[C@@H]3CCC[C@H]3C(=O)O)cc2)cc1, the viability was 105% (inactive). In the case of O=c1sn(-c2cccc3ccccc23)c(=O)n1Cc1ccccc1, the viability is reported as 92.2% (inactive). With C[C@@H](Oc1ccc2[nH]nc(/C=C/c3cnn(CCO)c3)c2c1)c1c(Cl)cncc1Cl the Potency was 1.05 µM (active). With CC(C)NC(=O)C1CCC(n2c(NC(=O)c3ccc(F)cc3)nc3ccc(CN4CCC(C(C)(C)O)CC4)cc32)CC1 (stereo not given) the viability was 121% (inactive). For CC[C@H](CO)Nc1nc(NCc2ccccc2)c2ncn(C(C)C)c2n1, the Potency was 26.3 µM (active). For C/C=C/C/C=C/CCC(=O)[C@H]1O[C@H]1C(N)=O, the Potency was 20.9 µM (active). In the case of C=CCc1cccc(/C=N/NC(=O)CN2CCN(Cc3ccccc3)CC2)c1O, the Potency is reported as 20.9 µM (active). In the case of CCOc1cc(/C=C2/C(=O)N(c3ccccc3)N=C2C)cc(Cl)c1OCC(=O)OC, the viability is reported as 103% (inactive). In the case of CCS(=O)(=O)Nc1ccc(Oc2ccc(F)cc2F)c(-c2cn(C)c(=O)c3[nH]ccc23)c1, the Potency is reported as 0.0525 µM (active). For N#Cc1ccc(N(Cc2ccc(Br)cc2)n2cnnc2)cc1, the viability was 93.5% (inactive). In the case of O=C([O-])C[O-].[Pt+2], the viability is reported as 115% (inactive). With CSC[C@H]1CN(Cc2c[nH]c3c(N)ncnc23)C[C@@H]1O the viability was 110% (inactive). In the case of COc1nc(OCc2cccc(-c3ccccc3)c2C)ccc1CNCCNC(C)=O, the Potency is reported as 26.3 µM (active). With CN(C)CC[C@H](CSc1ccccc1)Nc1ccc(S(=O)(=O)NC(=O)c2ccc(N3CCN(Cc4ccccc4-c4ccc(Cl)cc4)CC3)cc2)cc1[N+](=O)[O-] the Potency was 10.5 µM (active). For C=CC(=O)N[C@H]1CCOC[C@H]1Nc1ncc2cc(-c3c(Cl)c(OC)cc(OC)c3Cl)ccc2n1, the viability was 104% (inactive). For COc1ccc(S(=O)(=O)Nc2cc(-c3csc(C#N)c3)ccc2C)cc1, the Potency was 0.209 µM (active). In the case of COc1cc(C)c(/C=C/C(C)=C/C=C/C(C)=C/C(=O)O)c(C)c1C, the viability is reported as 101% (inactive).
Potency means the concentration at half of the fitted maximal effect.
